This is part of a sample that, as a whole, favours compounds with a hit. Of some 83,000 tested, about 20% had one in any assay.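 Growth was measured after 48 h exposure to one concentration of compound in 96-well plates. Values under 10 count as active.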 Unmarked numbers belong to inactive results. Calls of active or inactive are those of the source.
How the values were obtained:
Experiment in all cases: NCI-60 one-dose screen, 48 h (100 = growth as untreated, 0 = no growth, -100 = all killed)
Settings in all cases: 10 µM unless noted
T-47D breast = tested on: T-47D breast
BT-549 breast = tested on: BT-549 breast
MDA-MB-435 melanoma = tested on: MDA-MB-435 melanoma
SW-620 colon = tested on: SW-620 colon
MCF7 breast = tested on: MCF7 breast
HCT-116 colon = tested on: HCT-116 colon
HCC-2998 colon = tested on: HCC-2998 colon
KM12 colon = tested on: KM12 colon

| SMILES | growth (T-47D breast) | growth (BT-549 breast) | growth (MDA-MB-435 melanoma) | growth (SW-620 colon) | growth (MCF7 breast) | growth (HCT-116 colon) | growth (HCC-2998 colon) | growth (KM12 colon) |
| --- | --- | --- | --- | --- | --- | --- | --- | --- |
| C(=C(\C1=NCCN1)n1cnc2ccccc21)/c1ccc2ccccc2c1 | 57.1% | 48.5% | 25.7% | 67.9% | 30.4% | 67.1% | 71.5% | 69.2% |
| CCOC(=O)C1=C(C)N=C2Sc3ccccc3N2C1c1ccccc1 (configuration not stated) | 76.6% | 92.2% | 102% | 92.2% | 106% | 65% | 97.1% | 93.9% |
| Nc1nc(-c2cccc([N+](=O)[O-])c2)c(N=Nc2cccc(Cl)c2)s1 | 13.6% | 48.7% | 53.3% | 52.4% | 19.1% | 33.2% | 27.2% | 25.7% |
| COc1cc(/C=C/C(=O)c2ccc(NC(=O)CSc3nnc(-c4ccc5nc(-c6ccccc6)[nH]c5c4)o3)cc2)cc(OC)c1OC | 89% | 81.6% | 94.1% | 98.8% | 43.9% | 40.8% | 111% | 90% |
| COc1cc(/C=N/n2cnc3oc(-c4ccccc4)cc3c2=N)cc(CN2CCOCC2)c1O | 81.6% | 109% | 60.8% | 86.1% | 73.8% | 29.8% | 101% | 41.1% |
| O=c1[nH]c2cc(Cl)ccc2n1C1CCN(c2ccc3nnc(Cl)n3n2)CC1 | 86.6% | 94.2% | 98.4% | 93.4% | 81.1% | 106% | 100% | 96.5% |
| O=C(/C=C1\C=CN(CCCCF)c2ccccc21)n1ccc2ccccc21 | 91% | 114% | 106% | 105% | 91.8% | 105% | 106% | 112% |
| CCCCCCNC(=O)Oc1ccc(/C(=C(/C)c2ccc(Cl)cc2)c2ccc(OCCN3CCCC3)cc2)cc1 | 41% | 71.6% | 51.6% | -30.7% (active) | -41.8% (active) | -43.9% (active) | 37.1% | 29.7% |
| Cn1cc(-c2nn3cc(-c4cccnc4)nc3s2)c2cc(F)ccc21 | 65% | 92% | 29.7% | 80.3% | 37.8% | 91% | 96.6% | 76.4% |
| Cc1ccc(Nc2ncnc3c2c(C)nn3-c2ccc([N+](=O)[O-])cc2)cc1 | 78.8% | 92.5% | 95.7% | 65.5% | 83% | 58.9% | 97.4% | 81.2% |
| O=C1[C@H]2Cc3c([nH]c4ccccc34)[C@H](c3ccc(Cl)cc3)N2C(=O)CN1C1CCN(Cc2c(Cl)cccc2Cl)CC1 | 62.5% | 91.6% | 77% | 77% | 19.1% | 37.8% | 44.1% | 72.5% |
| C#C[C@]1(O)CC[C@H]2[C@@H]3CC=C4c5sc(Nc6nc(C)cc(OC)n6)nc5CC[C@]4(C)[C@H]3CC[C@@]21C | 59% | 48% | 34.7% | 23.6% | 8.47% (active) | 42.7% | 80.9% | 46.1% |
| Oc1ccc(CSc2nnc(-c3ccc(Cl)cc3)o2)c2cccnc12 | 18.5% | 27.9% | 22.3% | 17.3% | 12.4% | 20.8% | 29.1% | 18.4% |
| CC(c1ccccc1)N1C(=O)/C(=C/c2csc(C#N)n2)SC1=S (configuration not stated) | 69.2% | 90.5% | 94.4% | 74.1% | 36.6% | 67.6% | 107% | 103% |
| Cc1ccccc1NC1CC(=O)N(c2ccc(Cl)cc2Cl)C1=O (configuration not stated) | 105% | 123% | 101% | 96.2% | 94% | 108% | 109% | 105% |
| O=C(CCCCCCN1CC(=O)N2[C@@H](c3ccc(Cl)c(F)c3)c3[nH]c4ccccc4c3C[C@H]2C1=O)NO | 75.6% | 108% | 82.8% | 74.7% | 73.2% | 55.5% | 99.2% | 87.1% |
| O=C(NNc1nc2cc(F)c(F)cc2n2cccc12)c1ccncn1 | 15.1% | 28.7% | 33% | 23.5% | 6% (active) | 20.4% | 53.3% | 21.4% |
| O=c1[nH]c(CCl)nc2c1cnn2-c1ccccc1 | 95.2% | 94.1% | 104% | 102% | 79.5% | 94.9% | 105% | 101% |
| O=C1Nc2cc(OC(F)(F)F)ccc2Oc2ccc(-c3ccnc(N4CC[C@H](O)C4)c3)cc21 | 62.3% | -18.7% (active) | -57.3% (active) | -19.3% (active) | 0.967% (active) | -40.5% (active) | 0.963% (active) | -12.9% (active) |
| C/C(=C(/c1ccc(O)cc1)c1ccc(OCCN2CCCCCC2)cc1)c1ccccc1 | 20.5% | 61.1% | 52.4% | -52.6% (active) | 10.2% | 28.2% | 34.8% | 43.2% |
| CCOC(=O)c1c(NC(=O)c2cccc(C(F)(F)F)c2)sc2c(CN3CCN(C)CC3)c(O)ccc12 | 21% | 102% | -81.5% (active) | -66.4% (active) | -85.4% (active) | -82.6% (active) | -36.6% (active) | -75.2% (active) |
| CC(=O)c1sc(Nc2cccc(Nc3nc(C)c(C)s3)c2)nc1C | 13.3% | 46.2% | 59.1% | 62.5% | 61.7% | 44.2% | 80.1% | 60.2% |
| CCOC(=O)c1c(NC(=O)c2ccc(C(C)(C)C)cc2)sc2cc(OCCN3CCCCC3)ccc12 | 96.9% | 93% | 91.8% | 22.2% | 34.8% | 21.7% | 87% | 51.1% |
| Oc1ccc(CSc2nnc(-c3ccncc3)n2-c2ccccc2)c2cccnc12 | 14.5% | 41.9% | 20% | 16.5% | 2.74% (active) | 22.5% | 35.9% | 16.9% |
| C=CCn1c(SCC(=O)Nc2cccc(C(=O)/C=C/c3ccc(OC)c(OC)c3)c2)nc2ccccc2c1=O | 79.9% | 97.7% | 101% | 74.4% | 45.4% | 55.6% | 100% | 91.8% |
| O=C1[C@H]2Cc3c([nH]c4ccccc34)[C@@H](c3ccc(Cl)cc3)N2C(=O)CN1C1CCN(Cc2c(Cl)cccc2Cl)CC1 | 84.8% | 97.2% | 97.1% | 106% | 87% | 87.9% | 101% | 87.9% |
| CNC(=O)c1c(NC(=O)c2ccc(F)cc2F)sc2c1CCC(=O)C2 | -14.2% (active) | 6.83% (active) | 12.2% | 5.05% (active) | 7.35% (active) | 7% (active) | 13.5% | 9.65% (active) |
| NC(=S)N/N=C(/C=C/c1cn(-c2ccccc2)nc1-c1ccc(Cl)cc1)c1cc2ccccc2oc1=O | 38.7% | 87.1% | 55.6% | 29.6% | 29.6% | 31.1% | 66% | 36.2% |
| CC1CCc2c(sc3nc(SCC(=O)N/N=C/c4ccc(Cl)cc4)n(-c4ccccc4)c(=O)c23)C1 (configuration not stated) | 103% | 99.6% | 101% | 107% | 90.5% | 89.7% | 112% | 103% |

From PubChem BioAssay (NCI)
